# From PubChem BioAssay
# Rows were chosen to be rich in hits. Some 2.2% of all compounds tested hit in one or more screens of this group.
# aSyn UTR inh: MLPCN primary screen, SNCA 5' untranslated region | alpha-synuclein 5'UTR reporter, inhibitor activity | inhibition, % (tested at 7.5 µM) | 0.82% of 300,000 active | AID 1813; in the data active means inhibition above about 60%;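 further: H4 neuroglioblastoma cells stably carrying SNCA 5'UTR luciferase fusion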
# IEC-6 cytotox: kills IEC-6 intestinal cells in KLF5 counter-screen | inhibition, % at 5 µM | 0.78% of 290,000 active | AID 1825 | IEC-6 cytotoxicity, luminescence viability
# KLF5 inh: inhibitors of KLF5 expression. DLD-1 KLF5 promoter-luciferase reporter, luminescence. inhibition, % at 5 µM. 0.23% of 290,000 active;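 active means inhibition above a per-plate limit of that plate's mean compound inhibition plus 3 SD, cut at about 60% in these data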;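 further: higher means less KLF5 promoter-driven luciferase light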
# BaF3 parental: reduces parental Ba/F3 cell viability, JAK2V617F counter-screen; CellTiter-Glo ATP luminescence; inhibition, % at 5.6 µM; 1.1% of 220,000 active;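 active means inhibition above a per-campaign cutoff, the mean inhibition of all tested compounds plus 3 SD, cut at about 27% in these data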
# APP 5UTR inh: APP translation inhibition. SH-SY5Y APP 5'UTR-luciferase reporter, luminescence. inhibition, % at 2 µM. 0.82% of 190,000 active;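 active means inhibition above a set limit, derived from the sample mean plus 3 SD, cut at about 45% in these data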
# Ba/F3 V617F tox: reduce viability of Ba/F3 cells dependent on JAK2V617F | Ba/F3 EpoR-JAK2V617F viability, ATP luminescence | inhibition, % at 5.6 µM | 1.1% of 220,000 active;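 active means inhibition above the campaign mean plus 3 SD over all tested compounds, cut at about 24% in these data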;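 further: cytokine-independent growth of Ba/F3 cells driven by EpoR plus mutant JAK2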
# BaF3 parental 2: counter-screen for JAK2V617F inhibitors: parental Ba/F3 viability inhibitors; inhibition, % at 5.6 µM; CellTiter-Glo luminescence; cells kept alive by added IL-3; 31% of 580 active; shares compounds with Ba/F3 V617F tox;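 active means cell growth inhibition above the hit limit set in the earlier mutant JAK2 cell screen, cut at about 27% in these data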
# JAK2V617F confrm: Ba/F3 EpoR-JAK2V617F viability loss, confirmation. CellTiter-Glo luminescence. shares compounds with Ba/F3 V617F tox. inhibition, % at 5.6 µM. AID 1521. 66% of 580 active;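 active means mean inhibition above the hit cutoff derived in the earlier primary screen, cut at about 25% in these data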;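 further: higher means lower luminescence from reduced cell ATP and viability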
# IEC-6 cytotox cf: IEC-6 cytotoxicity, confirmation assay; shares compounds with IEC-6 cytotox; IEC-6 rat intestinal epithelial viability, luminescence; inhibition, % at 5 µM; 63% of 1,900 active
# Hits are given with their value; 0 = inactive; - = no result shown. Unless noted, no stated cut-off is given here; in the data, active means inhibition above about 22%; inactive means the rest.
SMILES,aSyn UTR inh,IEC-6 cytotox,KLF5 inh,BaF3 parental,APP 5UTR inh,Ba/F3 V617F tox,BaF3 parental 2,JAK2V617F confrm,IEC-6 cytotox cf
COc1ccc(S(=O)(=O)N2CC(C(=O)O)Oc3ccccc32)cc1 (stereo unspecified),0,0,0,-,-,-,-,-,-
CCOC(=O)N/N=C/c1c(C)nn(-c2cccc(C(F)(F)F)c2)c1Cl,0,44.5,0,42.2,86.0,66.9,-,-,53.5
CNc1nc(-c2ccc3c(c2)CCN3C(=O)CC(C)(C)C)c(C)s1,0,0,0,0,0,0,-,-,-
Cc1ccc(C(=O)N/N=C/c2ccc(-c3cccc(C(F)(F)F)c3)o2)cn1,65,28,0,0,-,39,58,91,37
C#CC[N+](C)(C)CC#Cc1ccccc1,0,0,0,0,0,39,0,42,-
O=C1c2ccc3c4c(ccc(c24)C(=O)N1CCCCO)C(=O)N(CCCCO)C3=O,111,29,0,0,0,32,79,91,37
CC(=O)Nc1ccc(S(=O)(=O)N2c3ccc(F)cc3CCC2C)cc1 (stereo unspecified),0,-,-,-,-,-,-,-,-
COc1ccccc1/C=C/CN1CCSCC1,0,0,0,-,-,-,-,-,-
CCOCCCNC(=O)/C(C#N)=C/c1cc(Br)c(O)c(Br)c1,0,23.5,0,0,-,64.4,0,55.0,0
COC(=O)/C=C/c1ccc(OC(=O)OC)c(OC(=O)OC)c1,0,0,0,0,0,30,0,82,-
Clc1cccc(Cl)c1Cn1ccc(C2CC2)n1,0,0,0,0,0,0,-,-,-
N/C(=N\OC(=O)c1cccc(Br)c1)c1ccc(Br)cc1,0,0,0,0,0,35.0,0,0,-
COc1ccccc1N(C(=O)CCl)c1cn(C(C)=O)c2ccccc12,0,56.8,0,0,-,74.9,0,86.9,23.3
Nc1nnnn1/N=C/C(Br)=C/c1ccccc1,0,100.7,0,0,90.7,73.7,105.3,99.7,54.4
O=C(N/N=C/c1cc2c3c(c1O)CCCN3CCC2)c1ccccc1O,104,0,0,0,85,35,95,96,-
COc1ccc(NC(=O)C2CCN(S(=O)(=O)c3ccc4c(c3)NC(=O)CO4)CC2)cc1,0,0,0,-,-,-,-,-,-
CSc1nnc2c(n1)OC=Nc1ccc(Br)cc1-2,0,0,0,0,-,0,-,-,-
O=C1C=CC(=O)N1CCCCCCN1C(=O)C=CC1=O,-,24,0,0,95,72,96,80,0
CC(=O)Cc1cc(O)c2ccccc2c1OC(=O)c1ccccc1,0,55,0,0,0,28,28,41,0
CCCCn1c(N)c(N(CCOC)C(=O)c2ccc(S(=O)(=O)N3CCCCCC3)cc2)c(=O)[nH]c1=O,0,-,-,-,-,-,-,-,-
O=C(NC(NC(=S)N1CCOCC1)C(Cl)(Cl)Cl)c1ccc(Cl)cc1 (stereo unspecified),66,24,0,0,0,30,31,60,31
Cc1cc(N/N=C/c2ccccc2O)c2ccccc2n1,0,0,0,-,-,-,-,-,-
O=c1c(Cl)c(Cl)cnn1Cc1nnc(-c2ccc(Cl)cc2)o1,0,35,0,0,77,34,66,81,0
COc1ccc2nc(C)cc(SCC(=O)N/N=C/c3ccccc3)c2c1,0,0,0,0,0,0,-,-,-
COc1ccccc1N1C(=O)c2cccc3c(C(=O)O)ccc(c23)C1=O,0,0,0,0,0,0,-,-,-
SMILES,aSyn UTR inh,IEC-6 cytotox,KLF5 inh,BaF3 parental,APP 5UTR inh,Ba/F3 V617F tox,BaF3 parental 2,JAK2V617F confrm,IEC-6 cytotox cf
CC(C)C(=O)Nc1ccc(C(=O)NCc2cccnc2)cc1,0,61.9,0,0,0,59.7,35.0,98.8,23.3
COc1ccc(OC)c(NC(=O)CCN2CCN(CCO)CC2)c1,0,0,0,-,-,-,-,-,-
CC(OC(=O)CCN=C1NS(=O)(=O)c2ccccc21)C(=O)NCc1ccccc1 (stereo unspecified),0,-,-,-,-,-,-,-,-
Cc1cc(F)ccc1NCc1ccncc1,0,0,0,0,0,50,0,0,-
CCC(=O)OCC(=O)N=c1sccn1Cc1ccccc1Cl,0,0,0,-,-,-,-,-,-
Cc1cccc(OCc2nnc(SCC(=O)O)n2-c2ccccc2)c1,0,0,0,-,-,-,-,-,-
CCOc1cc(C#N)c(NC(=O)c2ccco2)cc1OCC,0,0,0,0,0,39,0,24,-
CC1=CC(C)(C)N(C(=O)CCl)c2cc(C)ccc21,0,0,0,0,0,0,-,-,-
O=C(N/N=C/c1cc([N+](=O)[O-])ccc1O)c1cccc2cc[nH]c12,68,0,0,0,-,34,0,28,-
Cc1ccc(C23CC4CC(CC(CC(=O)N5CCOCC5)(C4)C2)C3)cc1,0,0,0,0,0,97,0,0,-
Cc1nn(Cc2ccccc2Cl)c2sc(C(=O)NC(C)(C)C)cc12,0,0,0,0,0,0,-,-,-
Cc1cccc(Nc2nc(N)nc(CCl)n2)c1C,0,102,0,0,-,100,0,98,0
Cc1scc(C(=O)N/N=C/c2ccco2)c1C,0,0,0,0,0,0,-,-,-
COc1ccccc1/C=C/C(=O)Nc1ccc2c(c1)OCCO2,0,25,0,0,0,0,-,-,0
COc1ccc(/C=N/NC(=O)c2cccnc2)cc1COc1ccc([N+](=O)[O-])c(C)c1,98,45,0,0,-,25,47,93,43
COc1ccc(CNC(=O)COC(=O)CCOc2ccccc2)cc1,0,0,0,0,0,0,-,-,-
O=C(COc1ccc2c(c1)OCO2)Nc1nccs1,0,0,0,-,-,-,-,-,-
CCCNC(=O)c1nnsc1S(=O)(=O)c1ccc(Cl)cc1,-,26.2,0,0,94.6,93.6,95.5,98.4,22.1
Cc1ccc(NC(=O)C2CCCCC2)c(O)c1,0,0,0,0,0,0,-,-,-
CC1=CC(C)(C)N2C(=O)C3(NCCc4c3[nH]c3ccccc43)c3cccc1c32 (stereo unspecified),0,0,0,0,0,0,-,-,-
CCOc1ccccc1C(=O)Nc1ccsc1C(=O)OC,65.3,31.9,0,0,84.8,53.6,58.1,93.9,52.5
